Laboratory results reported in PubChem BioAssay (NCATS).
Values joined by “and” are separate entries in the source; they are usually repeats but may differ in a detail not shown here. Identical values can stand only once. Results filed as inconclusive are left out. Active and inactive are the calls of the source. Unless noted, the call rests on the fitted dose curve; in most records, active means well fitted curve in either direction with a large enough effect (not every such curve was filed as active); inconclusive means small, poorly fitted or top-dose-only effect, or another doubt; inactive means flat fitted curve, though single readings scatter.

Tests used:
[1] = biological target: Lysosomal acid glucosylceramidase (Homo sapiens) (UniProt P04062); experiment: Glucocerebrosidase-p2 (AID 348; in the data active means potency below about 10 µM; further: potency means the concentration at half of the fitted maximal effect); conditions: purified GBA, blue fluorogenic substrate, 40 min
Sequence of Lysosomal acid glucosylceramidase (Homo sapiens) (P04062 whole entry, looked up): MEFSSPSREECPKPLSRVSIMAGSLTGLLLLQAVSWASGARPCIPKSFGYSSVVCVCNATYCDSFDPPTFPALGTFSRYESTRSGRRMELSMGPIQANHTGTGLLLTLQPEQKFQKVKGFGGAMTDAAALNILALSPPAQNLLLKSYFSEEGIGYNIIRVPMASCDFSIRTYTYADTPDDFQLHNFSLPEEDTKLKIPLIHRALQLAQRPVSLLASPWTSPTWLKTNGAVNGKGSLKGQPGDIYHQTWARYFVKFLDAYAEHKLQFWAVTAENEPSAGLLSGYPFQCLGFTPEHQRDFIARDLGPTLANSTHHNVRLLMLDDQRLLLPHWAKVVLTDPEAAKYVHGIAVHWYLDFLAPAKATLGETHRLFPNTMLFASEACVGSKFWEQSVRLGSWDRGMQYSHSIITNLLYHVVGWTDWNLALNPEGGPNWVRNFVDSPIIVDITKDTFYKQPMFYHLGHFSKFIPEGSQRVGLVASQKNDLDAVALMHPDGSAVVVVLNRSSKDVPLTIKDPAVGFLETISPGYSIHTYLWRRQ
In short: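 Compounds titrated from 0.6 nM upwards against 0.2 nM enzyme in pH 5.9 citric acid/KH2PO4, taurocholate, tween-20; blue fluorogenic substrate 80 uM, 40 min room temperature, stopped and read Ex 365/Em 440 for AC50.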

[2] = AP1 Signaling Pathway (AID 357); conditions: ME-180 AP-1-bla reporter, EGF-induced, beta-lactamase ratio, 5 h; further: on the % scale 0 is the no-effect control and ±100 the full control effect
In short: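 ME-180 cells with beta-lactamase reporter under AP-1 response element, stimulated with EC50 EGF; compounds tested in titration series, 5 h at 37 °C. CCF4 substrate added 2.5 h at room temperature; 460/530 nm emission ratio gave %activity and AC50.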

[3] = biological target: Cytochrome P450 1A2 (Homo sapiens) (UniProt P05177); experiment: p450-cyp1a2 (AID 410; calls by dose curve; further: potency means the concentration at half of the fitted maximal effect;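 on activity change, negative = inhibition: -100% = full effect of reference inhibitor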); conditions: recombinant CYP1A2, luciferin-ME demethylation, luminescence; series mostly up to 25.6 µM
Sequence of Cytochrome P450 1A2 (Homo sapiens) (P05177 whole entry, looked up): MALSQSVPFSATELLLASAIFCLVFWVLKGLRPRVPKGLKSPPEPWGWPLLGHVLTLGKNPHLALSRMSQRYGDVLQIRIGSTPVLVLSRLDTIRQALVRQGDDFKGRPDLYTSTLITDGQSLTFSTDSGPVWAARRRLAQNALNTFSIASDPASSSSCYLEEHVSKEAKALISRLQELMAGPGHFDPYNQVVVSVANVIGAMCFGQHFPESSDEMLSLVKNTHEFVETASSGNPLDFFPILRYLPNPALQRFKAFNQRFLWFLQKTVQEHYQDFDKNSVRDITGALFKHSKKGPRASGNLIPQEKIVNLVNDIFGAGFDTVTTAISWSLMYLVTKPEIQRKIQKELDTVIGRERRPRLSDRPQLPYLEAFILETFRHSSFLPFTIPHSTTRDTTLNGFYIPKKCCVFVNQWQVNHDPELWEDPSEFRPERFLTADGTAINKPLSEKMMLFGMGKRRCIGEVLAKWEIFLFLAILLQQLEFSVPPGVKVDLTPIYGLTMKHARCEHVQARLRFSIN
In short: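 Inhibition was calculated relative to 57 uM furafylline (full inhibition). The reaction used human CYP1A2 at 20nM with Luciferin-ME at its Km, 100uM, driven by an NADPH-regenerating system for 60 min at room temperature.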

[4] = NFAT Signaling Pathway (AID 444); conditions: Jurkat NFAT-bla M1, carbachol, beta-lactamase ratio, 5 h;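 further: carbachol stimulus at about its EC50 of 1 µM final; on the % scale 0 is the no-effect control and ±100 the full control effect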
In short: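 Read-out: CCF4 FRET ratio (460 nm/530 nm) after 1 h RT dye loading, used for %activity and AC50 from titration series. Cells: Jurkat NFAT-β-lactamase/M1 line, treated with compound plus 1 uM carbachol for 5 h, 37 °C.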

[5] = Stat Signaling Pathway (AID 446); conditions: ME-180 SIE beta-lactamase reporter, IL-6 stimulated, 5 h;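 further: ME-180 cervical cancer cells given 40 pM IL-6 alongside compound; SIE-controlled beta-lactamase reporter measured as 460/530 nm FRET emission ratio; on the % scale 0 is the no-effect control and ±100 the full control effect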
In short: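 Reporter line: ME-180 cervical carcinoma, SIE-beta-lactamase. Treatment: compound with 40 pM IL-6, 5 hrs, 37 C, in low-serum OPTI-MEM with 10 mM HEPES pH 7.3. Detection: 460/530 nm fluorescence.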

[6] = biological target: Mitogen-activated protein kinase 10 (Mus musculus) (UniProt Q61831); experiment: JNK3 AlphaScreen Assay (AID 530); conditions: JNK3 lysate, c-Jun phosphorylation; series mostly up to 25.6 µM;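 further: kinase came from lysate of stimulated human HepG2 cells; signal reports phosphorylation of biotinylated GST-cJun 1-79 at Ser73 with 10 µM ATP; on the % scale 0 is the no-effect control and ±100 the full control effect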
In short: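 Room-temperature AlphaScreen kinase assay; pre-activated HepG2 lysate as JNK3 source, biotin-GST-cJun(1-79) substrate, 10 uM ATP, compound 15 min preincubation.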

[7] = biological target: Glucocorticoid receptor (Homo sapiens) (UniProt P04150); experiment: GR-GFP Redistribution (AID 450;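 active means compounds whose dose series gives a full or clear partial fitted curve of increased nuclear translocation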; further: potency means the concentration at half of the fitted maximal effect); conditions: U2OS GR-GFP nuclear translocation, laser cytometry, 2 h
Sequence of Glucocorticoid receptor (Homo sapiens) (P04150 whole entry, looked up, the tested form may be a part): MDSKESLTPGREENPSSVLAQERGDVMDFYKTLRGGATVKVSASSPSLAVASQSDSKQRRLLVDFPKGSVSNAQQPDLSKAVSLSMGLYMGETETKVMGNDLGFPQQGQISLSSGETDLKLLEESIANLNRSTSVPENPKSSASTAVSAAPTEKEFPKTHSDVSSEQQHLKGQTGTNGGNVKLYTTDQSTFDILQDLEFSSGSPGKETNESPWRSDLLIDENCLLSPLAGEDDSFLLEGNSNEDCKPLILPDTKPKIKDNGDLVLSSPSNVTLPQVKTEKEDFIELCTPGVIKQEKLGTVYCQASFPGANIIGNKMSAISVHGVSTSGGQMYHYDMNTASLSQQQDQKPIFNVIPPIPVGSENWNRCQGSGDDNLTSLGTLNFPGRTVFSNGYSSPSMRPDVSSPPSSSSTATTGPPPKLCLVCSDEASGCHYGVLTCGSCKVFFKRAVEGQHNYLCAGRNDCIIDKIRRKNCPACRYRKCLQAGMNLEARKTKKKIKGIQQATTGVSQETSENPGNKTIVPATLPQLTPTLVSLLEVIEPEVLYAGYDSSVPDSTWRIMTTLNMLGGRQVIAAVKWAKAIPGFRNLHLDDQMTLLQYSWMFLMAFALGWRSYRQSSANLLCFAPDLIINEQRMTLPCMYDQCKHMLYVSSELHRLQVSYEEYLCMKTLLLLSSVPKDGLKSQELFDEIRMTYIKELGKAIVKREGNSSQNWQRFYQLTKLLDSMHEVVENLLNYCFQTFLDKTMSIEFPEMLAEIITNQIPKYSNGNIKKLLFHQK

[8] = biological target: Glucocorticoid receptor (Homo sapiens) (UniProt P04150); experiment: GR-EFC Redistribution (AID 451; calls by dose curve; further: potency means the concentration at half of the fitted maximal effect); conditions: CHO-K1 GR-EFC translocation, beta-gal luminescence, 2 h
In short: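 Translocation of GR-ED fusion to nuclear EA restores b-gal, read by luminescence after 1 h room-temperature detection. Engineered CHO-K1 biosensor cells, 1,000/well, exposed 2 h at 37 C to titrations up to 46 uM final.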

[9] = Cell Viability - BJ (AID 421; calls by dose curve;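 further: potency means the concentration at half of the fitted maximal effect; cells exposed to compound for 40 hours at 37 °C before readout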); conditions: BJ fibroblast viability, qHTS
In short: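 Cytotoxicity as drop in intracellular ATP (CellTiter-Glo, 20 min RT) after 40 hr compound exposure of BJ fibroblasts at 37 °C. Titrations scaled between DMSO and 100 uM tamoxifen, Hill-fitted for AC50.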

[10] = Cell Viability - Jurkat (AID 426;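 active means dose-dependent loss of cell ATP signal giving a full or clear fitted curve, ranked by lower potency value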;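 further: potency means the concentration at half of the fitted maximal effect; cells exposed to compound for 40 hours at 37 °C before ATP read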); conditions: qHTS
In short: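 Seed 5000 Jurkat E6-1 cells/well; add compound; incubate 40 hr at 37 °C; add CellTiter-Glo; wait 20 min at room temperature; read luminescence. Fit concentration-response with Hill equation for AC50.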

[11] = Cell Viability - Hek293 (AID 427;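 active means compounds whose dose-response curve shows a full or clear partial loss of cell viability, called from curve shape rather than a numeric limit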;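 further: potency means the concentration at half of the fitted maximal effect; cells exposed to compound for 40 hours at 37 °C before reading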); conditions: qHTS
In short: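 Luminescent ATP content (CellTiter-Glo, 20 min at room temperature) was measured after a 40 hr, 37 °C compound exposure of HEK293 cells. AC50 values came from Hill-equation fits of qHTS concentration-response data normalized to DMSO and 100 uM tamoxifen.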

[12] = Cell Viability - HepG2 (AID 433; calls by dose curve;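 further: potency means the concentration at half of the fitted maximal effect; cells exposed to compound for 40 hours; potency for ATP loss meaning cytotoxicity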); conditions: qHTS
In short: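 Cytotoxicity read as ATP loss (CellTiter-Glo luminescence) after 40 hr compound exposure of HepG2, 1500 cells/well, 37 °C. AC50 by Hill equation; 0% set by DMSO, 100% inhibition by 100 uM tamoxifen.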

[13] = Cell Viability - MRC5 (AID 434; calls by dose curve;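 further: potency means the concentration at half of the fitted maximal effect; cells exposed to compound for 40 hours at 37 °C; potency reflects cytotoxicity seen as loss of intracellular ATP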); conditions: MRC5 lung fibroblast viability, qHTS
In short: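 qHTS cytotoxicity in human lung fibroblast MRC5 cells; 40 hr treatment, 37 °C; cellular ATP by luciferase luminescence; DMSO = 0%, 100 uM tamoxifen = 100% inhibition; Hill-fit AC50.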

[14] = Cell Viability - SK-N-SH (AID 435; calls by dose curve; further: potency means the concentration at half of the fitted maximal effect); conditions: SK-N-SH neuroblastoma cell viability qHTS
In short: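 qHTS cytotoxicity: CellTiter-Glo ATP luminescence after 40 h compound exposure of human neuroblastoma SK-N-SH cells at 37 °C. AC50 derived by Hill-equation fitting, with DMSO as basal and 100 uM tamoxifen as full inhibition.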

[15] = Cell Viability - N2a (AID 540; active means well fitted curve in the direction sought with a large enough effect; an effect the other way counts as inactive or inconclusive; further: nearly all actives have a fitted effect of over 45% in size; further: potency means the concentration at half of the fitted maximal effect;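 on activity change, negative = cytotoxicity: plate controls were DMSO alone for no effect and tamoxifen control for full effect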); conditions: N2a mouse neuroblastoma cell viability; activity change, negative = cytotoxicity: at 92.2 µM (top of the series)
In short: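 First, 1500 N2a cells per well incubate 5 hr at 37 °C; next, compounds are added and incubated 40 hr at 37 °C; finally CellTiter-Glo is added and luminescence read after 20 min, with AC50 derived by Hill modeling.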

[16] = Cell Viability - NIH 3T3 (AID 541; active means well fitted curve in the direction sought with a large enough effect; an effect the other way counts as inactive or inconclusive;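 further: cells exposed to compound for 40 hours; plate controls were DMSO alone for no effect and tamoxifen positive control for full effect; nearly all actives have a fitted effect of over 25% in size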); conditions: NIH 3T3 cell viability, qHTS; activity change, negative = cytotoxicity: at 92.2 µM (top of the series)
In short: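 AC50 values reflect concentration-dependent loss of intracellular ATP in NIH 3T3 cells after 40 hr treatment in complete culture medium, quantified by luciferase-based luminescence.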

[17] = Cell Viability - HUV-EC-C (AID 542; active means well fitted curve in the direction sought with a large enough effect; an effect the other way counts as inactive or inconclusive;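 further: cells exposed to compound for 40 hours; on the % scale 0 is the no-effect control and ±100 the full control effect; nearly all actives have a fitted effect of over 35% in size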); conditions: HUV-EC-C endothelial cell viability, qHTS; series mostly up to 92.2 µM
In short: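 Decrease in cellular ATP, quantified by luciferase luminescence, reflects toxicity in normal human vascular endothelial HUV-EC-C cells given compound for 40 hr in complete culture medium. Values are AC50s from concentration-response curves.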

[18] = Cell Viability - H-4-II-E (AID 543; active means well fitted curve in the direction sought with a large enough effect; an effect the other way counts as inactive or inconclusive;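 further: cells exposed to compound for 40 hours; nearly all actives have a fitted effect of over 35% in size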; further: potency means the concentration at half of the fitted maximal effect); conditions: H-4-II-E rat hepatoma viability; series mostly up to 92.2 µM
In short: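 Here, cytotoxicity is measured in the rat hepatoma line H-4-II-E as loss of intracellular ATP after 40 hr compound treatment, detected by luciferase luminescence.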

[19] = Cell Viability - SH-SY5Y (AID 544; active means well fitted curve in the direction sought with a large enough effect; an effect the other way counts as inactive or inconclusive;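 further: cells exposed to compound for 40 hours; nearly all actives have a fitted effect of over 55% in size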; further: potency means the concentration at half of the fitted maximal effect;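 on viability change, negative = cytotoxic: 0% = DMSO alone and -100% = 100 µM tamoxifen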); conditions: SH-SY5Y neuroblastoma cell viability; viability change, negative = cytotoxic: at 92.2 µM (top of the series)
In short: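 Cytotoxicity is scored as a concentration-dependent fall in intracellular ATP in human SH-SY5Y cells treated 40 hr in complete culture medium. Potency is expressed as AC50 from a Hill equation fit.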

[20] = Cell Viability - Renal Proximal Tubule (AID 545; active means well fitted curve in the direction sought with a large enough effect; an effect the other way counts as inactive or inconclusive;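 further: cells exposed to compound for 40 hours; nearly all actives have a fitted effect of over 40% in size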; further: potency means the concentration at half of the fitted maximal effect;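 on activity change, negative = cytotoxicity: 0% = DMSO only and -100% = 100 µM tamoxifen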); conditions: renal proximal tubule cells viability, primary cells of rat origin; activity change, negative = cytotoxicity: at 91.7 µM (top of the series)
In short: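 Viability taken as intracellular ATP (CellTiter-Glo luminescence) after 40 hr, 37 °C compound treatment of primary proximal tubule cells from rat kidney, 1000 cells/well; Hill-equation fits of qHTS concentration-response data gave AC50.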

Cc1cc(N)c2cc(NC(=O)Nc3ccc4nc(C)cc(N)c4c3)ccc2n1
inactive: Potency [1] > 11.4 µM | activity change, negative = inhibition ([2]; at 7.69 µM (top of the series)) 14% | Potency [3] | activity change, negative = inhibition ([4]; at 7.69 µM (top of the series)) -11.7% | activity, negative = inhibition ([5]; at 7.69 µM (top of the series)) -4.38% | outcome [6]

Cc1c(N(C)CS(=O)(=O)O)c(=O)n(-c2ccccc2)n1C
inactive: activity change, negative = inhibition ([2]; at 17.2 µM (top of the series)) 6.43% | Potency [3] | activity change, negative = inhibition ([4]; at 17.2 µM (top of the series)) -4.94% | activity, negative = inhibition ([5]; at 17.2 µM (top of the series)) -1.51% | Potency [7] > 20.6 µM | Potency [8] > 20.6 µM | outcome [6]

Nc1nc2ncc(CNc3ccc(C(=O)N[C@@H](CCC(=O)O)C(=O)O)cc3)nc2c(=O)[nH]1
inactive: activity change, negative = inhibition ([2]; at 17.2 µM (top of the series)) 0.033% | Potency [3] | activity change, negative = inhibition ([4]; at 17.2 µM (top of the series)) 2.08% | activity, negative = inhibition ([5]; at 17.2 µM (top of the series)) 1.24% | Potency [7] > 20.6 µM | Potency [8] > 20.6 µM | outcome [6]

CC(=O)Oc1ccc(C(c2ccc(OC(C)=O)cc2)c2ccccn2)cc1
inactive: activity change, negative = inhibition ([2]; at 17.2 µM (top of the series)) -26.3% and -21% | Potency [3] | Potency [9] > 92 µM | Potency [10] > 92 µM | Potency [11] > 92 µM | Potency [12] > 92 µM | Potency [13] > 92 µM | Potency [14] > 92 µM | activity change, negative = inhibition ([4]; at 17.2 µM (top of the series)) 7.84% and -13.9% | outcome [6] | Potency [15] | Potency [16] | Potency [17] | Potency [18] | Potency [19] | activity change, negative = cytotoxicity [20] -2.53%

COc1c(C)c2c(c(O)c1C/C=C(\C)CCC(=O)O)C(=O)OC2
active: Potency [3] 31.6 µM
inactive: activity change, negative = inhibition ([2]; at 17.2 µM (top of the series)) 6.58% | activity change, negative = inhibition ([4]; at 17.2 µM (top of the series)) -1.42% | activity, negative = inhibition ([5]; at 17.2 µM (top of the series)) 8.02% | outcome [6]

COc1cccc2c1C(=O)c1c(O)c3c(c(O)c1C2=O)C[C@@](O)(C(C)=O)C[C@@H]3O[C@H]1C[C@H](N)[C@H](O)[C@H](C)O1
active: activity change, negative = inhibition ([2]; at 17.2 µM (top of the series)) -116% | Potency [3] 31.6 µM | Potency [9] 4.61 µM | Potency [10] 0.0218 µM | Potency [11] 0.00723 µM | Potency [12] 49.7 µM | Potency [13] 19.5 µM | Potency [14] 0.0141 µM | activity change, negative = inhibition ([4]; at 17.2 µM (top of the series)) -129% | activity, negative = inhibition ([5]; at 17.2 µM (top of the series)) -103% | Potency [15] 0.251 µM | Potency [18] 3.16 µM | Potency [19] 0.00794 µM | Potency [20] 3.98 µM
inactive: Potency [7] > 46 µM and > 20.6 µM | Potency [8] > 46 µM

CCCn1c(=O)[nH]c(=O)c2[nH]cnc21
inactive: activity change, negative = inhibition ([2]; at 17.2 µM (top of the series)) 4.48% | activity change, negative = inhibition ([2]; at 38 µM (top of the series)) 4.71% | Potency [3] | activity change, negative = inhibition ([4]; at 17.2 µM (top of the series)) -21.8% | activity change, negative = inhibition ([4]; at 38 µM (top of the series)) 4.56% | activity, negative = inhibition ([5]; at 17.2 µM (top of the series)) 4.71% | activity, negative = inhibition ([5]; at 38 µM (top of the series)) -5.28% | outcome [6]
